HT1080 IDH1KD tx = kills HT-1080 cells with IDH1 knockdown. 360,000 tested, 2% active. HT-1080 IDH1 knockdown viability, ATP luminescence, 48 h. Potency, µM (highest dose often 46.1 µM), most hits filed as cytotoxic
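Assay cells: HT-1080 with IDH1 knockdown, 750 per well, RPMI/5% FBS. Exposure: 48 h at 37 °C following 2 h pre-incubation. Read: CellTiter-Glo luminescence; fitted concentration-response, curve class assigned.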
TDP1 cell CPT = growth inhibition of DT40 Tdp1-/-;hTDP1 cells with camptothecin (screen for TDP1 inhibitors). chicken DT40 Tdp1-/-;hTDP1 cells + 20 nM CPT, ATP luminescence, 48 h. Potency, µM (titrated, usually from 46.2 µM), hits mostly inhibitors. 420,000 tested, 12% active; note: nearly all actives have a fitted effect of over 55% in size
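Chicken DT40 Tdp1-/- cells complemented with human TDP1, 400 cells/well, exposed to compounds plus 20 nM camptothecin for at least 48 h at 37 C; viability read as ATP content by CellTiter-Glo luminescence.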
HT1080-NT tox = kills 2HG-producing HT-1080-NT fibrosarcoma cells; HT-1080-NT fibrosarcoma viability, CellTiter-Glo ATP luminescence, 48 h; Potency, µM (top dose mostly 46.1 µM), usual class: cytotoxic; 360,000 tested, 1.6% active; AID 686970;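 note: NT is the 2HG producing partner of a matched IDH1 knockdown line; nearly all actives have a fitted effect of over 55% in size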
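HT-1080-NT; 750 cells/well; 5% FBS RPMI; 48 h compound, 37 degrees C; CellTiter-Glo luminescence; curve fitting and curve-class assignment.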
TDP1 cell noCPT = qHTS for Inhibitors of human tyrosyl-DNA phosphodiesterase 1 (TDP1): qHTS in cells in absence of CPT; AID 686978, 2013; Potency, µM (doses to about 46.2 µM), most hits filed as inhibitors; DT40 Tdp1-/- hTDP1 cells, no CPT, ATP luminescence, 48 h; 420,000 tested, 15% active; note: nearly all actives have a fitted effect of over 55% in size
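No-CPT arm: Tdp1-/-;hTDP1 DT40 cells (400/well) plus compounds, incubated ≥48 hr at 37 °C. Readout CellTiter-Glo luminescence.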
uPA surface inh = inhibitors of cell surface uPA generation; Potency, µM (doses to about 38.3 µM), actives largely listed as inhibitors; cell surface uPA generation assay, qHTS; 330,000 tested, 0.31% active; active = well fitted inhibition curve with a large enough effect; inconclusive = small, poorly fitted or top-dose-only effect; inactive = no such curve, though single readings can be large or run the other way; tested in mouse RAW 264.7 cells; note: nearly all actives have a fitted effect of over 55% in size
IL-1B inflam inh = blocks inflammasome-driven IL-1 beta release | 360,000 tested, 4.7% active | activity change, % at 57.5 µM | THP-1 LPS/ATP IL-1B secretion, AlphaLISA, 16 h; hits give low values | AID 743279; in the data active = activity change below about -50%; inconclusive = mostly about -30% to -49%
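Secreted IL-1B measured by AlphaLISA bead assay after 16 h compound exposure of THP-1 cells; compounds (final up to 57.5 uM) added 1 h before LPS (250 ng/mL) and ATP (1.25 mM) stimulation; lower signal means less secretion.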
Numbers stand for hits; [ ] = remark or other dose. Rows were chosen to be rich in hits. Some 19% of all compounds tested hit in one or more screens of this group. Unless noted, calls come from the whole dose curve; as a rule, active = well fitted curve in the direction sought with a large enough effect; inconclusive = small, poorly fitted or top-dose-only effect, or another doubt; inactive = no such curve, though single readings can be large; an effect the other way counts as inactive or inconclusive.

Cc1cc(C)c(C(N)=O)c(Nc2ccc3c(c2)OCCO3)n1 was read as HT1080 IDH1KD tx inactive, TDP1 cell CPT inconclusive, HT1080-NT tox inactive, TDP1 cell noCPT 7.31µM, uPA surface inh inactive and IL-1B inflam inh inactive.
For COc1ccccc1CNC(=O)c1cc2c(C)nn(Cc3ccc(F)cc3)c2s1 the results were HT1080 IDH1KD tx inactive, TDP1 cell CPT inconclusive, HT1080-NT tox inactive, TDP1 cell noCPT inconclusive, uPA surface inh inactive and IL-1B inflam inh -52.
Cc1cccc(NC(=O)COC(=O)c2c(-c3ccccc3)noc2C)c1 was read as HT1080 IDH1KD tx inactive, TDP1 cell CPT inconclusive, HT1080-NT tox inactive, TDP1 cell noCPT inconclusive and IL-1B inflam inh inactive.
`CC1CC(C)CN(S(=O)(=O)c2ccc(C(=O)N(C)Cc3ccccc3)cc2)C1` (configuration not stated) gave HT1080 IDH1KD tx inactive, TDP1 cell CPT inconclusive, HT1080-NT tox inactive, TDP1 cell noCPT 20.6µM, uPA surface inh inconclusive and IL-1B inflam inh inactive.
`COc1ccc(-c2nc(S(=O)(=O)c3ccc(Cl)cc3)c(NCc3ccccc3)o2)cc1` gave TDP1 cell CPT 16µM and TDP1 cell noCPT inconclusive.
`O=C(COC(=O)Cn1cc(C(F)(F)F)ccc1=O)Nc1ccc(Br)cc1F` gave HT1080 IDH1KD tx inactive, TDP1 cell CPT inactive, HT1080-NT tox inactive, TDP1 cell noCPT inactive, uPA surface inh inactive and IL-1B inflam inh inactive.
For CN(C)S(=O)(=O)c1ccc(C(=O)N2CCN(S(=O)(=O)c3cccs3)CC2)cc1 the results were HT1080 IDH1KD tx inactive, TDP1 cell CPT inactive, HT1080-NT tox inactive, TDP1 cell noCPT inactive, uPA surface inh inactive and IL-1B inflam inh inactive.
For FC(F)(F)c1ccc(NC(=S)NCc2ccccc2)cc1 the results were HT1080 IDH1KD tx inconclusive, TDP1 cell CPT 15µM, HT1080-NT tox inconclusive, TDP1 cell noCPT inconclusive, uPA surface inh inactive and IL-1B inflam inh -62.
Screening Cc1ccc(-c2nnc(N3CCN(C(=O)c4cccs4)CC3)c3ccccc23)cc1 returned HT1080 IDH1KD tx inactive, TDP1 cell CPT inconclusive, HT1080-NT tox inactive, TDP1 cell noCPT 23µM, uPA surface inh inactive and IL-1B inflam inh inactive.
Screening O=[N+]([O-])c1ccc(Cc2ccccn2)cc1 returned HT1080 IDH1KD tx inactive, TDP1 cell CPT inactive, HT1080-NT tox inactive, TDP1 cell noCPT inactive, uPA surface inh inactive and IL-1B inflam inh inactive.
For COc1ccc(CNc2ncnc3sccc23)cc1 the results were HT1080 IDH1KD tx 23µM, TDP1 cell CPT 5.8µM, HT1080-NT tox inconclusive, TDP1 cell noCPT 4.1µM, uPA surface inh inactive and IL-1B inflam inh inactive.
COc1ccc(C(=O)NC2CC2)cc1OC1CCN(Cc2ccc(F)cc2Cl)CC1 was read as HT1080 IDH1KD tx inactive, TDP1 cell CPT inconclusive, HT1080-NT tox inactive, TDP1 cell noCPT 18µM, uPA surface inh inactive and IL-1B inflam inh inconclusive.
CN(CC(=O)NCc1cccs1)CC(=O)Nc1ccccc1Cl was read as HT1080 IDH1KD tx inactive, TDP1 cell CPT inactive, HT1080-NT tox inactive, TDP1 cell noCPT inactive and IL-1B inflam inh inactive.
For COc1ccc2cc(CNC3CCS(=O)(=O)C3)c(-c3ccc(OC)c(OC)c3)nc2c1 (configuration not stated) the results were TDP1 cell CPT inactive[9.04 µM] and TDP1 cell noCPT inactive.
For c1ccc(C(c2ccccc2)N2CC3(CCNCC3)C2)cc1 the results were TDP1 cell CPT 21µM and TDP1 cell noCPT 15µM.
For Cc1cc(C)c(C)c(S(=O)(=O)NCCCn2ccnc2)c1C the results were HT1080 IDH1KD tx inconclusive, TDP1 cell CPT inconclusive, HT1080-NT tox inconclusive, TDP1 cell noCPT inconclusive, uPA surface inh inactive and IL-1B inflam inh inactive.
`Cc1ccc(NC(=O)CSc2nc3ccccc3c(=O)n2CCC(=O)NC2CCCCC2)cc1C` gave TDP1 cell CPT inactive and TDP1 cell noCPT inactive.
Screening CC1CC(C)CN(S(=O)(=O)c2ccc(NC(=O)C3CSC4(C)CCC(=O)N34)cc2)C1 (configuration not stated) returned HT1080 IDH1KD tx inactive, TDP1 cell CPT 23µM, HT1080-NT tox inactive, TDP1 cell noCPT inconclusive, uPA surface inh inactive and IL-1B inflam inh inconclusive.
C=CCN1C(=O)/C(=C2/Sc3ccccc3N2CC)SC1=S was read as HT1080 IDH1KD tx inactive, TDP1 cell CPT inactive, HT1080-NT tox inactive, TDP1 cell noCPT inactive, uPA surface inh inactive and IL-1B inflam inh inactive.
`COc1ccc(OC)c(CNC(=O)c2ccc(C)c(NC(=O)C3=C(C)OCCS3)c2)c1` gave HT1080 IDH1KD tx inactive, TDP1 cell CPT inactive, HT1080-NT tox inactive, TDP1 cell noCPT inactive, uPA surface inh inactive and IL-1B inflam inh inactive.
For CSc1ccccc1NC(=O)CN(C)CC(=O)NCc1ccccc1 the results were HT1080 IDH1KD tx inactive, TDP1 cell CPT inactive, HT1080-NT tox inactive, TDP1 cell noCPT inactive, uPA surface inh inactive and IL-1B inflam inh inactive.
Cc1ccn2cc(-c3ccc(NS(=O)(=O)c4ccccc4)cc3)nc2c1 was read as HT1080 IDH1KD tx inactive, TDP1 cell CPT inconclusive, HT1080-NT tox inactive, TDP1 cell noCPT 29µM, uPA surface inh inactive and IL-1B inflam inh inactive.
CC(=O)N1CCN(C(=O)c2sc3ncnc(NCC4CCCO4)c3c2C)CC1 (configuration not stated) was read as TDP1 cell CPT inactive and TDP1 cell noCPT inactive.
For COc1cccc(NC(=O)c2cc3c(=O)n(Cc4cccnc4)ccc3nc2C)c1 the results were TDP1 cell CPT inactive and TDP1 cell noCPT inactive.
Screening COc1ccc(OC)c(CNc2ncnc3onc(-c4ccc(Cl)cc4)c23)c1 returned TDP1 cell CPT 2.6µM and TDP1 cell noCPT 2.9µM.
CC1CCN(S(=O)(=O)c2cc(C(=O)N3CCN(c4ccccc4)CC3)ccc2Br)CC1 was read as HT1080 IDH1KD tx inconclusive, TDP1 cell CPT 23.1µM, HT1080-NT tox inactive, TDP1 cell noCPT 14.6µM and IL-1B inflam inh inactive.
For CC1(C)OC(=O)C=C[C@]2(C)[C@H]3CC[C@@]4(C)[C@H](c5ccoc5)OC(=O)[C@H]5O[C@]54[C@]3(C)C(=O)C[C@@H]12 the results were HT1080 IDH1KD tx inactive, TDP1 cell CPT inactive, HT1080-NT tox inactive, TDP1 cell noCPT inactive, uPA surface inh inactive and IL-1B inflam inh inactive.
Screening Cc1cccc(CC(=O)N2CCCC2)c1 returned HT1080 IDH1KD tx inactive, TDP1 cell CPT inactive, HT1080-NT tox inactive, TDP1 cell noCPT inactive, uPA surface inh inactive and IL-1B inflam inh inactive.

Assay outcomes from PubChem BioAssay.
